Sampled rows, rich in hits. Any-hit rate of the full collection: about 6.5%.
HT1080NT lethal: qHTS for induction of synthetic lethality in tumor cells producing 2HG: qHTS for the HT-1080-NT fibrosarcoma cell line; Potency, µM (top dose mostly 46.1 µM), for inactives: at the top dose activity, negative = less viability, most hits filed as cytotoxic; HT-1080-NT fibrosarcoma viability, CellTiter-Glo ATP luminescence, 48 h; hit rate 1.6% among 360,000; AID 686970, 2013;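 further: NT is the 2HG producing partner of a matched IDH1 knockdown line; potency means the concentration at half of the fitted maximal effect; 0% = DMSO-treated cells and -100% = media-only wells without cells; nearly all actives have a fitted effect of over 55% in size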
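Read-out is CellTiter-Glo luminescence after 10 minutes at room temperature, following 48 hours' compound treatment of HT-1080-NT cells (750 cells/well, RPMI, 5% FBS, 37 degrees C).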
TGFb inhibitor: qHTS for Inhibitors of TGF-b; HepG2 CAGA-GFP TGF-b/SMAD3 reporter, GFP fluorescence, 18 h; TGF-beta stimulated, 500 pg/mL final; Potency, µM (highest dose often 46.1 µM), without a hit: top-dose activity, negative = inhibition, hits mostly inhibitors; AID 588855, 2011; hit rate 1.2% among 410,000; further: potency means the concentration at half of the fitted maximal effect; on the % scale 0 is the no-effect control and ±100 the full control effect; nearly all actives have a fitted effect of over 65% in size
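GFP signal (ex488/em500-530) from TGF-beta-stimulated HEPG2 CAGA-GFP cells, 500 pg/mL final, 18 h at 37 degrees C in DMEM plus 1% FBS, normalized to unstimulated and DMSO-stimulated controls.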
Giardia kill: Small Molecules that selectively kill Giardia lamblia: qHTS; hit rate 0.15% among 340,000; Giardia lamblia trophozoite viability; activity change, % at 7.66 µM, hits read low; in the data active means activity change below about -80%; inconclusive means between about -30% and that limit;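 further: parasites exposed to compound for two days anaerobically before the ATP read; on the % scale 0 is the no-effect control and ±100 the full control effect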
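Each well holds 100 Giardia trophozoites and compound. After two days (48 hrs) at 37 deg C in anaerobic conditions, ATP is quantified by luminescence.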
IL1B secr inh: qHTS for Inhibitors of Inflammasome Signaling: IL-1-beta AlphaLISA Primary Screen. THP-1 LPS/ATP IL-1B secretion, AlphaLISA, 16 h; hits give low values. activity change, % at 57.5 µM. hit rate 4.7% among 360,000. AID 743279, 2014; in the data active means activity change below about -50%; inconclusive means mostly about -30% to -49%; further: on the % scale 0 is the no-effect control and ±100 the full control effect
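Secreted IL-1B measured by AlphaLISA bead assay after 16 h compound exposure of THP-1 cells; compounds (final up to 57.5 uM) added 1 h before LPS (250 ng/mL) and ATP (1.25 mM) stimulation; lower signal means less secretion.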
HT1080 IDH1KD tx: qHTS for induction of synthetic lethality in tumor cells producing 2HG: qHTS for the HT-1080-IDH1KD cell line | HT-1080 IDH1 knockdown viability, ATP luminescence, 48 h | Potency, µM (titrated, usually from 46.1 µM), for inactives: at the top dose activity, negative = toxicity, most hits filed as cytotoxic | hit rate 2% among 360,000 | AID 686971, 2013;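 further: potency means the concentration at half of the fitted maximal effect; 0% = DMSO wells and -100% = cell-free medium wells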
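Assay cells: HT-1080 with IDH1 knockdown, 750 per well, RPMI/5% FBS. Exposure: 48 h at 37 °C following 2 h pre-incubation. Read: CellTiter-Glo luminescence; fitted concentration-response, curve class assigned.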
HepG2 tox-1: qHTS for Inhibitors of TGF-b: Cytotox Counterscreen. Potency, µM (titrated, usually from 46.1 µM), for the others: top-dose activity change, negative = cytotoxicity, hits mostly cytotoxic. hit rate 0.76% among 410,000. HepG2 CAGA-GFP viability, ATP luminescence, 18 h; further: potency means the concentration at half of the fitted maximal effect
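HepG2 CAGA-GFP cells (1000/well, DMEM with 1% FBS) received compound, then TGF-beta at 500 pg/mL final, and were incubated 18 hours at 37 degrees C. Viability was read by CellTiter-Glo luminescence. Media-only wells were set as complete cell-killing and DMSO as no toxicity.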
TGFb confirm: qHTS for Inhibitors of TGF-b: Confirmation of Cherry Picks; HepG2 CAGA-GFP TGF-b reporter, GFP fluorescence, 18 h; cells stimulated with TGF-beta, 500 pg/mL; hit rate 63% among 1,600; shares compounds with TGFb inhibitor; Potency, µM (series often up to 46.1 µM), for inactives: at the highest dose activity, negative = inhibition, actives largely listed as inhibitors; AID 720534, 2013; further: potency means the concentration at half of the fitted maximal effect; on the % scale 0 is the no-effect control and ±100 the full control effect; nearly all actives have a fitted effect of over 65% in size
HepG2 tox-2: qHTS for Inhibitors of TGF-b: Cytotox Counterscreen for Cherry Picks; HepG2 CAGA-GFP viability, ATP luminescence, 18 h; cells stimulated with TGF-beta, 500 pg/mL; Potency, µM (top dose mostly 46.1 µM), without a hit: at the top dose activity, negative = cytotoxicity, usual class: inhibitors; shares compounds with TGFb inhibitor; hit rate 27% among 1,600; further: potency means the concentration at half of the fitted maximal effect; on the % scale 0 is the no-effect control and ±100 the full control effect; nearly all actives have a fitted effect of over 70% in size
CCL64 TGFb inh: qHTS for Inhibitors of TGF-b: CCL64 Cells Orthogonal Assay for Cherry Picks. CCL64 CAGA-GFP reporter, TGF-b stimulated, GFP fluorescence, 18 h. AID 720536, 2013. hit rate 41% among 1,600. shares compounds with TGFb inhibitor. Potency, µM (titrated, usually from 46.1 µM), for the others: top-dose activity, negative = inhibition, usual class: inhibitors; further: potency means the concentration at half of the fitted maximal effect; nearly all actives have a fitted effect of over 65% in size
COP TGFb inh: qHTS for Inhibitors of TGF-b: Hit Validation in HepG2 Cells using COP promoter | Potency, µM (top dose mostly 46.1 µM), inactives show at the top dose activity, negative = inhibition, usual class: inhibitors | AID 720537, 2013 | HepG2 COP-GFP TGF-b reporter, GFP fluorescence, 18 h; cells stimulated by added recombinant TGF-beta | hit rate 3% among 1,600 | shares compounds with TGFb inhibitor; further: potency means the concentration at half of the fitted maximal effect; nearly all actives have a fitted effect of over 70% in size
* marks the source's active call; other numbers are inactive results; ? = inconclusive; / = no result shown. Unless noted, the call rests on the fitted dose curve; in most records, active means well fitted curve in the direction sought with a large enough effect; inconclusive means small, poorly fitted or top-dose-only effect, or another doubt; inactive means no such curve, though single readings can be large; an effect the other way counts as inactive or inconclusive.

SMILES	HT1080NT lethal	TGFb inhibitor	Giardia kill	IL1B secr inh	HT1080 IDH1KD tx	HepG2 tox-1	TGFb confirm	HepG2 tox-2	CCL64 TGFb inh	COP TGFb inh
CCC(=O)Nc1c2c(nn1-c1ccc(OC)cc1)CSC2	5.3%	-9.1%	0.3	23.7	9.0%	-13.2%	/	/	/	/
O=C(Cc1c[nH]c2ccccc12)NNC(=O)c1ccccc1	-10.3%	6.7%	19.7	10.7	-14.2%	5.1%	/	/	/	/
CCNc1nc(NCC)n2c(SC(C(=O)Nc3cc(Cl)cc(Cl)c3)c3ccccc3)nnc2n1 (stereo unspecified)	-0.3%	-3.2%	-16.3	37.6	0.8%	-9.6%	/	/	/	/
O=C1NCCN1CCNc1nc(NCc2ccccc2)nc2ccsc12	27.0%	7.94µM*	/	5.6	12.4%	-47.4%	14.6µM*	?	?	49.8%
COc1cccc(-c2nc(CS(=O)(=O)CC(=O)NCCc3cc(OC)ccc3OC)c(C)o2)c1	-24.9%	-26.7%	-5.9	-15.4	-19.4%	-22.7%	/	/	/	/
CC(=O)c1ccc(NS(=O)(=O)c2ccc(-c3cnc(C4CC4)o3)cc2)cc1	-13.7%	-18.5%	1.2	58.6	-11.5%	-19.7%	/	/	/	/
c1ccc(CNc2nc(NCCc3ccncc3)c3sccc3n2)cc1	?	2.24µM*	/	-98.1*	?	-42.6%	1.46µM*	7.31µM*	4.61µM*	33.8%
O=[N+]([O-])c1ccc2c(c1)C(=Nc1ccccc1)c1ccccc1-2	6.5%	-6.9%	-0.6	-11.4	14.7%	-16.4%	/	/	/	/
CN1CCN(S(=O)(=O)c2ccc(Sc3nc4ccccc4[nH]3)c3nsnc23)CC1	12.6%	10µM*	14.5	?	11.9%	1.0%	-19.5%	5.8%	6.1%	8.8%
COc1cccc(Nc2nc(NCC3CCCO3)c3ccccc3n2)c1 (stereo unspecified)	-18.4%	6.31µM*	-14.7	-121.5*	?	10µM*	?	?	20.6µM*	90.7%
Cc1ccc(C(C)C)cc1NC(=O)Nc1ccc([N+](=O)[O-])cc1	-5.3%	7.94µM*	0.4	-52.2*	-0.8%	-81.9%	?	?	18.4µM*	89.0%
CC(=O)C1=C(c2ccc(Cl)c(Cl)c2)N(C(C)=O)n2c(nnc2-c2ccccc2)S1	/	?	/	/	/	6.1%	/	/	/	/
COc1ccc(C2/C=C\CN(C(=O)C3CC3)[C@H](Cc3ccccc3)C(=O)N2Cc2ccc(F)cc2)cc1 (stereo partly specified)	?	10µM*	-12.8	0.0	?	-5.3%	?	-24.8%	?	35.3%
O=C(Nc1ccc(F)cc1F)Nc1sccc1-c1nc2ccccc2s1	?	11.2µM*	-12.0	-7.0	0.9%	0.5%	?	-16.5%	?	-4.9%
CN1CCN(c2nc(-c3ccccc3O)nc3ccccc23)CC1	-0.7%	2.4%	-4.4	2.7	-17.7%	1.8%	/	/	/	/
COc1ccc(/C=C(\NC(=O)c2ccc(C)cc2)C(=O)NCCN2CCOCC2)cc1	12.7%	4.5%	5.8	0.7	17.3%	-1.5%	/	/	/	/
CCCSc1cc(NCCOC(C)=O)c([N+](=O)[O-])c2nonc12	-7.6%	4.5%	4.7	13.8	-4.5%	4.0%	/	/	/	/
Cc1cc(Cl)ccc1OCCCC(=O)N1CCCCC1	3.0%	-5.1%	-4.3	-29.2	-13.7%	-20.8%	/	/	/	/
Cc1cccc(C)c1NS(=O)(=O)c1ccc(-c2cnc(C3CC3)o2)cc1	0.082µM*	3.98µM*	-3.8	49.6	0.164µM*	-29.2%	2.59µM*	?	0.82µM*	51.7%
COc1cc(CNCCO)cc(Cl)c1OCc1ccccc1Cl	?	11.2µM*	-11.3	-90.8*	?	-21.8%	-94.3%	16.4µM*	29.1µM*	47.2%
CC1=C(Nc2ccc(C(=O)O)cc2)C(=O)c2ccccc2C1=O	?	7.94µM*	2.7	30.1	?	-58.8%	14.6µM*	?	-19.9%	22.2%
CC1(C(=O)Nc2ccccc2Cc2ccccc2)CCN1Cc1ccccc1Cl (stereo unspecified)	?	12.6µM*	/	-3.0	?	-14.9%	9.2µM*	?	16.4µM*	55.9%
Cc1cc(C)nc(-n2nc(C)cc2NC(=O)CN2CCC(C)CC2)n1	-1.9%	15.8µM*	-22.4	14.2	-6.3%	-18.3%	?	-16.6%	-11.7%	-20.5%
Cc1ccc(NS(=O)(=O)c2cccc3nsnc23)cc1	5.7%	-7.0%	-7.4	23.2	11.7%	-21.8%	/	/	/	/
Cc1csc(=O)n1CCC(=O)OCC(=O)c1c(N)n(C)c(=O)n(C)c1=O	-0.8%	0.0%	3.8	2.5	3.0%	3.5%	/	/	/	/
CCOc1cc(S(=O)(=O)NC2CCCC2)ccc1Cl	-15.2%	?	3.5	6.6	-10.7%	-3.0%	/	/	/	/
CN(C)NC(=O)c1ccc([N+](=O)[O-])s1	?	-20.3%	?	8.5	-0.5%	-12.0%	/	/	/	/
c1ccc(-c2csc3ncnc(NCC4COc5ccccc5O4)c23)cc1 (stereo unspecified)	-18.2%	3.55µM*	-16.9	-3.7	-24.5%	-16.6%	2.59µM*	?	14.6µM*	19.1%
CN(C)c1ccc(N=Cc2nc(-c3ccccc3)oc2O)cc1	-1.0%	0.9%	17.7	-17.6	19.8%	8.2%	/	/	/	/

Bioassay records from PubChem.
